Inconclusive results are not listed. A call without a number means that no potency is given here. Active and inactive are the calls of the source. Calls come from the whole dose curve; as a rule, active = well fitted cell-killing curve with a large enough effect in the repeat runs; inconclusive = weak or mixed curves, or effect the other way; inactive = no such curve, though single readings can be large or run the other way.
Assay: qHTS assay to identify small molecule agonists of the farnesoid-X-receptor (FXR) signaling pathway - cell viability counter screen (AID 743218); note: nearly all actives have a fitted effect of over 45% in size
Conditions: FXR-bla HEK293T viability, CellTiter-Glo luminescence, 16 h; series mostly up to 62.6 µM
Text: U.S. Tox21 Program National Center for Advancing Translational Sciences [NCATS] NIH Chemical Genomics Center [NCGC] U.S. Environmental Protection Agency [EPA] National Institutes of Environmental Health Sciences [NIEHS] National Toxicology Program [NTP] U.S. Food and Drug Administration [FDA] Tox21 Assay Overview: The farnesoid-X-receptor (FXR), a nuclear hormone receptor, is highly expressed in liver, intestine, kidney and adrenal cortex. Natural ligands of FXR are the bile acids (Cholic acid, Chenodeoxy cholic acid etc). FXR is an important regulator of diverse metabolic pathways, including the bile acid homeostasis, lipid and glucose metabolisms. FXR regulates the expression of target genes by binding either as a monomer or as a heterodimer with the retinoid X receptor (RXR). Numerous studies have reported that FXR exerts protective function during cholestasis, diabetes, liver regeneration, and cancer. To identify compounds that activate FXR signaling, GeneBLAzer FXR-UAS-bla HEK 293T cell line (Invitrogen, Carlsbad, CA) containing a beta-lactamase reporter gene under the control of a UAS response element was used to screen the Tox21 10K compound library. The cytotoxicity of the Tox21 compound library against the FXR-bla cell line was tested in parallel by measuring the cell viability using CellTiter-Glo assay in the same wells.
Tox21 Assay Protocol Summary: FXR-bla cells were dispensed at 5000 cells/5uL/well in 1536-well black wall/clear bottom plates using a Multidrop Combi (Thermo Fisher Scientific, Waltham, MA) dispenser. After the assay plates were incubated at 37 C and 5% CO2 for 5 h, 23 nL of compounds dissolved in DMSO, positive controls or DMSO only was transferred to the assay plate by a Pintool station (Kalypsys, San Diego, CA). The assay plates were incubated at 37C for 16 h. After 1 uL of LiveBLAzerTM B/G FRET substrate was added using a Bioraptr Flying Reagent Dispenser (FRD) workstation (Beckman Coulter, Indianapolis, IN), the plates were incubated at room temperature for 2 h, and fluorescence intensity was measured by an Envision plate reader (PerkinElmer, Shelton, CT). For cell viability readout that measures cytotoxicity, 4uL/well of CellTiter-Glo reagent was added into the assay plates using a Bioraptr FRD. After 30 min incubation at room temperature, the luminescence intensity in the plates was measured using a ViewLux plate reader (PerkinElmer).
Potency is the fitted concentration of half-maximal effect.

Question: Which Potency does the source give for `ClP(Cl)(Cl)(Cl)Cl` here?
Answer: inactive

Question: With `CCn1cc[n+](C)c1` as the molecule, how does the Potency read?
Answer: inactive

Question: With `CN1C(=O)NC(=O)C(C)(C2=CCCCC2)C1=O` (stereo not given) as the molecule, how does the Potency read?
Answer: inactive

Question: With `CCN(C)N=O` as the molecule, how does the Potency read?
Answer: inactive

Question: For `CCC(Cl)CCl` (stereo not given), which Potency is on record?
Answer: inactive

Question: For `O=C(C(Cl)(Cl)Cl)C(Cl)(Cl)Cl`, which Potency is on record?
Answer: inactive

Question: For `CCOC(=O)[C@]1(c2ccccc2)Oc2ccccc2[C@@H]1N`, which Potency is on record?
Answer: inactive

Question: With `CCO[C@H]1O[C@@H]2OC3(C)CC[C@H]4[C@H](C)CC[C@@H]([C@H]1C)[C@@]24OO3` as the molecule, how does the Potency read?
Answer: inactive

Question: With `O=C(Nc1ccccc1)Nc1ccnc(Cl)c1` as the molecule, how does the Potency read?
Answer: inactive

Question: Which Potency does the source give for `O=[Se]=O` here?
Answer: inactive

Question: Which Potency does the source give for `C#CCOC(C(=O)OCCN(C)C)(c1ccccc1)c1ccccc1` here?
Answer: inactive

Question: For `CCCCNP(N)(N)=S`, which Potency is on record?
Answer: inactive

Question: For `CCCCc1c(C)nc(NCC)nc1OS(=O)(=O)N(C)C`, which Potency is on record?
Answer: inactive

Question: For `CC(C)O.CC(C)O.OCCN(CCO)CCO.OCCN(CCO)CCO.[Ti]`, which Potency is on record?
Answer: inactive

Question: For `O=C(O)C(F)(F)C(F)(F)C(F)(F)C(F)(F)C(F)(F)C(F)(F)C(F)(F)C(F)(F)C(F)(F)F`, which Potency is on record?
Answer: inactive

Question: Which Potency does the source give for `O=S(=O)(Cl)c1ccccc1` here?
Answer: inactive

Question: With `Cl/C=C\Cl` as the molecule, how does the Potency read?
Answer: inactive

Question: With `Clc1cccc2ccccc12` as the molecule, how does the Potency read?
Answer: inactive

Question: Which Potency does the source give for `O=C(O)c1ccccc1C(=O)Nc1cccc2ccccc12` here?
Answer: inactive

Question: For `CC1(C)[C@H](C=C(Cl)Cl)[C@@H]1C(=O)O[C@@H](C#N)c1cccc(Oc2ccccc2)c1`, which Potency is on record?
Answer: inactive

Question: For `C=C(C#N)CCC#N`, which Potency is on record?
Answer: inactive

Question: Which Potency does the source give for `CCOc1ccc(C(C)(C)COCc2cccc(Oc3ccccc3)c2)cc1` here?
Answer: inactive

Question: With `CCC(COC(=O)c1cc(OC)c(OC)c(OC)c1)(c1ccccc1)N(C)C` (stereo not given) as the molecule, how does the Potency read?
Answer: inactive

Question: Which Potency does the source give for `CC(C)(C)c1cc([N+](=O)[O-])cc([N+](=O)[O-])c1O` here?
Answer: inactive

Question: For `C=CCOC(C)=O`, which Potency is on record?
Answer: inactive

Question: For `C[C@@H]1CC[C@H]2[C@@H](C)C(=O)O[C@@H]3O[C@@]4(C)CC[C@@H]1[C@]32OO4`, which Potency is on record?
Answer: inactive

Question: Which Potency does the source give for `CC(C)N(C(=O)COc1nnc(C(F)(F)F)s1)c1ccc(F)cc1` here?
Answer: inactive

Question: With `O=C(NCc1cccnc1)Nc1ccc([N+](=O)[O-])cc1` as the molecule, how does the Potency read?
Answer: inactive

Question: For `O=[N+]([O-])c1ccc(F)c([N+](=O)[O-])c1`, which Potency is on record?
Answer: 2210 nM (active)

Question: For `Cc1ccc2ccccc2c1`, which Potency is on record?
Answer: inactive

Question: For `CCCCCC[N+](=O)[O-]`, which Potency is on record?
Answer: inactive

Question: With `CCOc1nc(F)cc2nc(S(=O)(=O)Nc3c(Cl)cccc3Cl)nn12` as the molecule, how does the Potency read?
Answer: inactive

Question: Which Potency does the source give for `ClCc1ccccc1` here?
Answer: inactive

Question: With `OCCCBr` as the molecule, how does the Potency read?
Answer: inactive

Question: For `COc1c(C(C)(C)C)cc([N+](=O)[O-])c(C)c1[N+](=O)[O-]`, which Potency is on record?
Answer: inactive

Question: With `CC(=O)[C@H]1CC[C@H]2[C@@H]3CC[C@H]4C[C@](C)(O)CC[C@]4(C)[C@H]3CC[C@]12C` as the molecule, how does the Potency read?
Answer: inactive

Question: With `Nc1nc(N)nc(N)n1` as the molecule, how does the Potency read?
Answer: inactive

Question: Which Potency does the source give for `c1ccc(CN2CCNCC2)cc1` here?
Answer: inactive

Question: With `CCOC(=O)C(Cl)C(C)=O` (stereo not given) as the molecule, how does the Potency read?
Answer: inactive

Question: For `CC[C@H]1C[C@H]2[C@@H]3CCC4=CC(=O)CC[C@@H]4[C@H]3CC[C@]2(C)[C@H]1O`, which Potency is on record?
Answer: inactive
